This is one part of a sample in which hits are shown more often than they occur.
BJeLR viability: lowers viability of BJeLR cells. BJeLR fibroblasts viability, CellTiterGlo ATP luminescence, 48 h; HRASV12, hTERT and SV40 LT/ST transformed. viability loss activity score, % (no concentration beside the values). hit rate 0.64% among 30,000; in the data active = viability loss activity score above about 50%; inconclusive = no clear call, values can overlap the other calls; inactive = below about 35%;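 also: higher score means fewer live cells and less ATP luminescence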
Shh pathway inh: Sonic Hedgehog pathway inhibition; Shh-LIGHT2 Gli-luciferase reporter, 30 h; hit rate 2.1% among 22,000; inhibition, % (test concentration not listed);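 active = mean inhibition across valid replicates above about 65%, limit read from the data; inconclusive = mean under the limit, yet half or more replicates past it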;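 also: pathway switched on by Shh-conditioned medium diluted 1 in 25 in low serum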
MITF inhib: MITF inhibition; AID 2240; hit rate 0.28% among 37,000; TRPM1 promoter luciferase, luminescence, 24 h; inhibition, % (test concentration not listed); in the data active = inhibition above about 85%; inconclusive = no clear call, values can overlap the other calls; inactive = below about 68%;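 also: human melanocyte line stably carrying TRPM1 promoter luciferase reporter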
Large screens that a line does not name were inactive.

COc1ccc(CCNC(=O)c2cc3ccccc3s2)cc1OC	none (no result: Shh pathway inh, MITF inhib)
COc1ccc(CNC(=O)Nc2ncc([N+](=O)[O-])s2)cc1	MITF inhib 87.4
Cc1ccc(N=Cc2cc3ccccc3nc2Cl)cc1Cl	Shh pathway inh 88.6
CCOc1ccc(C(=O)Nc2cc(C)ccn2)cc1	BJeLR viability 89.8 (no result: Shh pathway inh, MITF inhib)
COc1cc([N+](=O)[O-])ccc1NC(=O)NCc1cccnc1	none (no result: BJeLR viability, Shh pathway inh)
O[C@@H]1[C@@H](O)C=C2CCN3Cc4cc5c(cc4[C@H]1C23)OCO5 (some centres not stated)	Shh pathway inh 95.8
CN1CCc2cc3c(cc2C2OC(O)c4c(ccc5c4OCO5)C21)OCO3 (configuration not stated)	none
CC[C@]1(O)C[C@H]2CN(CCc3c([nH]c4ccccc34)[C@@](C(=O)OC)(c3cc4c(cc3OC)N(C=O)[C@H]3[C@@](O)(C(=O)OC)[C@H](OC(C)=O)[C@@]5(CC)C=CCN6CC[C@]43[C@@H]65)C2)C1	BJeLR viability 60.6, Shh pathway inh 70.8
Cc1cc2ccccc2c(=O)n1CC(=O)NCC(=O)Nc1nc2ccccc2s1	none (no result: Shh pathway inh, MITF inhib)
CC(C)(C)OC(=O)N1CCC(CNS(=O)(=O)c2cccc3cccnc23)CC1	none (no result: Shh pathway inh, MITF inhib)
C[C@@H]1CN([C@H](C)CO)C(=O)Cc2cc(NC(=O)C3CCCCC3)ccc2O[C@@H]1CN(C)Cc1ccc(Oc2ccccc2)cc1	Shh pathway inh 69.7 (no result: BJeLR viability)
O=C(COc1ccc(Cl)cc1)NCc1ccc2[nH]c3c(c2c1)CCCC3	none (no result: Shh pathway inh, MITF inhib)
O[C@H]1[C@H]2c3cc4c(cc3CN3CCC(=C[C@@H]1O)[C@H]23)OCO4	BJeLR viability 63.2, Shh pathway inh 83.1
O=C(Nc1ccccc1C(=O)N1CCCC1)c1cccc(I)c1	none (no result: Shh pathway inh, MITF inhib)
COc1cc(/C=C/C(=O)CC(=O)/C=C/c2ccc(O)c(OC)c2)ccc1O	none
Cn1c(-c2ccc(Cl)cc2)cs/c1=N\C(=S)NCCc1ccccc1	Shh pathway inh 91.1
COc1ccc(C)cc1NS(=O)(=O)c1cccs1	none (no result: Shh pathway inh, MITF inhib)
COc1cccc(NC(=O)Cn2cc(C(=O)c3ccccc3)c(=O)c3cc(OC)ccc32)c1	none (no result: Shh pathway inh, MITF inhib)
CCc1[nH]c(=S)c(C#N)c(-c2ccccc2)c1C(=O)OC	none (no result: Shh pathway inh, MITF inhib)
COC1C=CC23c4cc5c(cc4CN(C[C@H]2O)[C@@H]3C1)OCO5 (some centres not stated)	none
C=C1C(=O)O[C@H]2[C@H]1C[C@H](OC(=O)/C(C)=C\C)/C(C)=C\CC[C@@]1(C)O[C@@H]21	none
CC1=C(CO)C(=O)OC([C@@H](C)C2CC[C@H]3C4C[C@H]5O[C@]56[C@@H](O)C=CC(=O)[C@]6(C)C4CC[C@]23C)C1 (some centres not stated)	Shh pathway inh inconclusive, MITF inhib 90.4
CN1CCN2c3ncccc3Cc3ccccc3C2C1 (configuration not stated)	none
CC(C)c1cc(NC(C)c2ccccc2)n2c(nc3ccccc32)c1C#N (configuration not stated)	none (no result: Shh pathway inh, MITF inhib)
CC(C)c1ccc(S(=O)(=O)c2cnc(SCC(=O)Nc3ccccc3)[nH]c2=O)cc1	none (no result: Shh pathway inh, MITF inhib)
COc1ccc(CN(C)C[C@@H]2Oc3ccc(NC(=O)Nc4cccc5ccccc45)cc3CC(=O)N([C@@H](C)CO)C[C@@H]2C)cc1	Shh pathway inh 68.6 (no result: BJeLR viability)
Cc1ccc(SCc2cc(=O)[nH]c(/N=C(\N)Nc3ccccc3)n2)cc1	none (no result: Shh pathway inh, MITF inhib)
C[C@H](CO)N1C[C@H](C)[C@H](CN(C)Cc2ccc(Oc3ccccc3)cc2)Oc2ccc(NC(=O)c3ccncc3)cc2CC1=O	none (no result: BJeLR viability)
O=C(NCC1CCCO1)c1ccc2c(Cl)c3c(nc2c1)CCCC3 (configuration not stated)	none (no result: Shh pathway inh, MITF inhib)
CCc1ccc(Nc2cc(C(=O)NCc3cccs3)c3ccccc3n2)cc1	none (no result: Shh pathway inh, MITF inhib)
CC(C)CCNC(=O)c1cn(C)c2ccc(S(=O)(=O)N3CCC(C)CC3)cc2c1=O	none (no result: Shh pathway inh, MITF inhib)
C[C@@H]1CN([C@H](C)CO)C(=O)Cc2cc(NC(=O)c3ccncc3)ccc2O[C@@H]1CN(C)Cc1ccc(Oc2ccccc2)cc1	Shh pathway inh 72.9 (no result: BJeLR viability)
C=C1C(=O)O[C@H]2[C@H]1[C@@H](OC(=O)/C(C)=C\C)C(OC(C)=O)/C(C(=O)OC)=C\CC[C@@]1(C)O[C@H]21 (some centres not stated)	BJeLR viability 68.1
CCN(CC)c1ncc2c(=S)[nH]c(=S)[nH]c2n1	none
C[C@@H]1CN([C@@H](C)CO)C(=O)Cc2cc(NC(=O)C3CCCCC3)ccc2O[C@@H]1CN(C)Cc1ccc(Oc2ccccc2)cc1	Shh pathway inh inconclusive (no result: BJeLR viability)
c1ccc2c(c1)nc(SC1CCCCC1)c1nncn12	none (no result: Shh pathway inh, MITF inhib)
C=C1CCC2C(C)(CO)CCCC2(C)C1CC/C(C)=C/C(=O)O (configuration not stated)	none (no result: BJeLR viability, MITF inhib)
C=C1C(=O)O[C@@H]2[C@H]1[C@H](O)C[C@]1(C)[C@@H](O)CC=C(C)[C@@H]21	none
C=C1CCC2[C@](C)(CO)[C@H](O)CC[C@@]2(C)[C@@H]1C/C=C1/C(=O)OC[C@H]1O (some centres not stated)	Shh pathway inh 93.1
COC(CNC(=O)c1cccc(N2CCCC2=O)c1)OC	none (no result: Shh pathway inh, MITF inhib)
FC(F)(F)c1cc(-c2ccccc2)nc(NCCc2ccccc2)n1	none (no result: Shh pathway inh, MITF inhib)
CCC(C)N(Cc1cn(CC)c2ccccc12)C(=O)Nc1ccc(Cl)c(Cl)c1 (configuration not stated)	none (no result: Shh pathway inh, MITF inhib)
COc1ccc(CN(C)C[C@H]2Oc3ccc(NC(=O)Nc4cccc5ccccc45)cc3CC(=O)N([C@@H](C)CO)C[C@H]2C)cc1	none (no result: BJeLR viability)
CCOc1ccc(C(=O)Nc2ccc(OCC(=O)O)cc2)cc1	none (no result: BJeLR viability, Shh pathway inh)
C[C@@H]1CCOC(=O)C=CC=CC(=O)O[C@@H]2C[C@H]3O[C@@H]4C=C(C(=O)O)CC[C@]4(COC(=O)[C@H]1O)[C@]2(C)[C@]31CO1	BJeLR viability 71.0
C=C1C(=O)O[C@H]2[C@H]1[C@@H](OC(=O)/C(C)=C/C)C(OC(C)=O)/C(C(=O)OC)=C\CC[C@@]1(C)O[C@H]21 (some centres not stated)	BJeLR viability 60.6
CCc1ccc(-c2nc(CN3CCC(C(=O)NC4CC4)CC3)c(C)o2)cc1	none (no result: Shh pathway inh, MITF inhib)
CC(C)CNC(=O)NC1(C(F)(F)F)Oc2ccc(Cl)cc2O1 (configuration not stated)	none (no result: Shh pathway inh, MITF inhib)
CC(C)(C)[C@]1(O)CCN2C[C@H]3c4ccccc4CCc4cccc(c43)[C@@H]2C1	Shh pathway inh 77.9
C=C1C(=O)O[C@H]2[C@H]1[C@@H](OC(=O)C(C)(O)CCl)C(OC(C)=O)/C(C(=O)OC)=C\CC[C@@]1(C)O[C@H]21 (some centres not stated)	BJeLR viability 50.2
COc1ccc(/C=C/C(=O)CC(=O)/C=C/c2cccc(O)c2OC)cc1O	Shh pathway inh 69.5
CCC(C)[C@@H](C(=O)NCc1ccc(F)cc1)N1Cc2ccccc2C1=O (some centres not stated)	none (no result: Shh pathway inh, MITF inhib)
CCc1ccc(NC(=O)CCS(=O)(=O)c2cccc3nonc23)cc1	none (no result: Shh pathway inh, MITF inhib)
CCn1c(=O)c2cc(C(=O)N(C)c3cc(Cl)ccc3C)sc2c2ccccc21	none (no result: Shh pathway inh, MITF inhib)
C=CCSc1ncc2c(=S)[nH]c(=S)[nH]c2n1	Shh pathway inh 65.4
Cc1cs/c(=N\C(=S)Nc2ccccc2)n1C	none (no result: Shh pathway inh, MITF inhib)
Cc1ccc2oc(=O)c3cc(C(=O)N(Cc4ccco4)C4CCCCC4)sc3c2c1	none (no result: Shh pathway inh, MITF inhib)
Cc1cc2ccccc2c(=O)n1CC(=O)N1CCCCC1	none (no result: Shh pathway inh, MITF inhib)
N#Cc1c(N)[nH]c(=S)c(C(N)=O)c1-c1cccc(Br)c1	Shh pathway inh 105.5
Fc1ccc(C=Nc2ccc3ccccc3c2)cc1	none

Bioassay records (PubChem)
